# Experimental data: PubChem BioAssay (NCATS)
# Several values for one entry are separate records, joined by “and”; a condition that tells them apart may be missing. Equal values may be shown once. Inconclusive results are not listed. Where a call stands in place of a potency, no number is given. Activity calls are given as the source filed them. Unless noted, calls follow the shape of the dose curve; as a rule, active = well fitted inhibition curve with a large enough effect; inconclusive = small, poorly fitted or top-dose-only effect; inactive = flat fitted curve, though single readings scatter. Numbered stars: 1 amine (or outer) side, 2 acyl side, 3 side chain; on linkers, the order of the positions; unused ones are H or OH. Bridge positions count the residues as written; N and C are the ends. Square brackets hold non-standard residues; d marks the D form. Peptide text beside a SMILES is read from it. I, II: the chains in the order shown. Actinocin(9to1) = Cc1c2oc3c(C)ccc(C(=O)[*:1])c3nc-2c(C(=O)[*:2])c(N)c1=O; NMeV = CN[C@H](C(=O)O)C(C)C; Sar = CNCC(=O)O
# How the values were obtained:
# [1] = target: DNA dC->dU-editing enzyme APOBEC-3G (Homo sapiens) (UniProt Q9HC16); assay: qHTS for inhibitors of Vif-A3G interactions: Validation (AID 588379)
# How it was run: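 Yellow fluorescence (Ex 488, Em 500-530) of Vif-coexpressing HeLa A3G-eYFP cells, scanned by Acumen cytometer, reports blocked A3G degradation. Cells plated at 700/well overnight at 37 deg C before compound addition, then a further overnight compound incubation at 37 deg C.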
# [2] = target: Ubiquitin carboxyl-terminal hydrolase 1 (Homo sapiens) (UniProt O94782); assay: Inhibitors of USP1/UAF1: Pilot qHTS (AID 504865); also: nearly all actives have a fitted effect of over 35% in size; also: potency is read from the fitted curve at half-maximal effect
# How it was run: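 In 50mM HEPES pH 7.8 containing 0.5mM EDTA, 1mM TCEP, 0.1 mg/ml BSA and 0.01% Tween-20, 1nM USP1/UAF1 is exposed to compound for 15 min, then Ub-Rho (150nM final) is added and fluorescence is read over time.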
# [3] = target: Peroxisome proliferator-activated receptor gamma (Homo sapiens) (UniProt P37231); assay: qHTS assay for small molecule antagonists of peroxisome proliferator-activated receptor gamma signaling (AID 588537; active = well fitted inhibition curve with a large enough effect in the signal ratio, with a control signal flat, not every such curve was filed as active; the % refers to the signal ratio; also: potency is read from the fitted curve at half-maximal effect)
# How it was run: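 Fluorescence at 460 and 530 nm (405 nm excitation) reported beta-lactamase cleavage of CCF4 after 2 h room-temperature loading. HEK293 reporter cells in 1% charcoal/dextran-treated FBS had received compound and rosiglitazone for 16 h.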
# [4] = target: Estrogen receptor (Homo sapiens) (UniProt P03372); assay: qHTS assay for small molecule agonists of estrogen receptor alpha signaling (AID 588514; calls by dose curve; also: nearly all actives have a fitted effect of over 70% in size)
# How it was run: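 EC50 and efficacy came from Hill fits of beta-lactamase reporter signal (CCF4 dye, 2 h at room temperature) scaled between DMSO and 20 nM 17-beta-estradiol. Agonist mode: HEK293 ER-alpha-UAS-bla cells in charcoal/dextran-stripped serum medium, 18 h compound exposure at 37 C.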
# [5] = target: Peroxisome proliferator-activated receptor gamma (Homo sapiens) (UniProt P37231); assay: qHTS assay for small molecule agonists of peroxisome proliferator-activated receptor gamma signaling (AID 588536; active = well fitted curve in the direction sought with a large enough effect in the signal ratio, with a control signal flat, not every such curve was filed as active; the % refers to the signal ratio)
# How it was run: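 Compound treatment: 16 h, 37 C, HEK293 GeneBLAzer cells. Detection: CCF4, 2 h RT. Values: Hill-fit EC50, efficacy as % of 2 uM rosiglitazone.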
# [6] = target: Glucocorticoid receptor (Homo sapiens) (UniProt P04150); assay: qHTS assay for small molecule antagonists of glucocorticoid receptor signaling (AID 588533; active = well fitted inhibition curve with a large enough effect in the signal ratio, with a control signal flat, not every such curve was filed as active; the % refers to the signal ratio; also: potency is read from the fitted curve at half-maximal effect)
# How it was run: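 Antagonist-mode qHTS: compound titrations added to GRE-bla HeLa cells, then dexamethasone 2 nM final; 18 h, 37 C. CCF4 FRET fluorescence normalized to dexamethasone and DMSO; IC50 from Hill fit.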
# [7] = target: Glucocorticoid receptor (Homo sapiens) (UniProt P04150); assay: qHTS assay for small molecule agonists of glucocorticoid receptor signaling (AID 588532; active = well fitted curve in the direction sought with a large enough effect in the signal ratio, with a control signal flat; the % refers to the signal ratio); conditions: HeLa MMTV-bla, beta-lactamase ratio, agonist, 18 h; stronger effect = higher value; percent of dexamethasone control, DMSO zero
# How it was run: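 MMTV-bla HeLa beta-lactamase reporter cells in 1% charcoal/dextran FBS medium, compounds up to 92 uM for 18 h at 37 C, CCF4 readout; normalized to 0.1 uM dexamethasone (100%), EC50 and efficacy from Hill fits.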
# [8] = target: Bile acid receptor (Homo sapiens) (UniProt Q96RI1); assay: qHTS assay for small molecule antagonists of farnesoid X receptor signaling (AID 588526; calls by dose curve)
# How it was run: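 Antagonist mode: titrated compounds tested against chenodeoxycholic acid stimulation (normalized to 50 uM CDCA and DMSO) in GeneBLAzer HEK293T cells for 16 h. Beta-lactamase read by CCF4 fluorescence; IC50 from Hill fits.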
# [9] = target: Vitamin D3 receptor (Homo sapiens) (UniProt P11473); assay: qHTS assay for small molecule antagonists of vitamin D receptor signaling (AID 588541; calls by dose curve;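 also: receptor activated by calcitriol during compound treatment; series mostly up to about 77 µM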)
# How it was run: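 VDR-UAS-bla HEK293T cells in 2% charcoal-stripped FBS were stimulated with 1-alpha,25-dihydroxyvitamin D3 (3 nM final) plus compound for 16 h at 37 C. The beta-lactamase CCF4 readout was normalized to 50 nM agonist and DMSO, and Hill fits gave IC50.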
# [10] = target: Androgen receptor (Homo sapiens) (UniProt P10275); assay: qHTS assay for small molecule agonists of androgen receptor signaling (AID 588515; active = well fitted curve in the direction sought with a large enough effect in the signal ratio, with a control signal flat; the % refers to the signal ratio); conditions: AR-UAS-bla HEK293, beta-lactamase ratio, agonist 16 h; stronger effect = higher value
# How it was run: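 Stimulation of an AR-responsive β-lactamase reporter in GripTite HEK293 cells was measured after 16 h compound exposure at 37 °C, via CCF4 fluorescence after 2 h RT. EC50 from Hill fits, normalized to R1881 at 30 nM.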
# [11] = target: Androgen receptor (Homo sapiens) (UniProt P10275); assay: qHTS assay for small molecule antagonists of androgen receptor signaling (AID 588516; active = well fitted curve in the direction sought with a large enough effect in the signal ratio, with a control signal flat, not every such curve was filed as active; the % refers to the signal ratio)
# How it was run: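 Cells were plated and incubated 5 h, compounds added in titration, then R1881 (10 nM final) as agonist. After 16 h at 37 C, CCF4 substrate was loaded for 2 h at room temperature and fluorescence measured.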
# [12] = qHTS assay for small molecule antagonists of peroxisome proliferator-activated receptor delta signaling (AID 588535; active = well fitted inhibition curve with a large enough effect in the signal ratio, with a control signal flat, not every such curve was filed as active; the % refers to the signal ratio;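 as to max response: cells co-treated with a PPAR-delta agonist as stimulator during compound exposure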); conditions: HEK293T PPARd-UAS-bla, beta-lactamase FRET ratio, 18 h; 460 nm channel
# How it was run: (§1)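 Fluorescence from CCF4-loaded GeneBLAzer PPAR-delta-UAS-bla HEK293T cells (2 hrs RT loading) quantified reporter inhibition after an 18 hr, 37 C compound exposure across a titration.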
# [13] = target: Peroxisome proliferator-activated receptor delta (Homo sapiens) (UniProt Q03181); assay: as above
# How it was run: as §1
# Sequence of Bile acid receptor (Homo sapiens) (Q96RI1 whole entry, looked up): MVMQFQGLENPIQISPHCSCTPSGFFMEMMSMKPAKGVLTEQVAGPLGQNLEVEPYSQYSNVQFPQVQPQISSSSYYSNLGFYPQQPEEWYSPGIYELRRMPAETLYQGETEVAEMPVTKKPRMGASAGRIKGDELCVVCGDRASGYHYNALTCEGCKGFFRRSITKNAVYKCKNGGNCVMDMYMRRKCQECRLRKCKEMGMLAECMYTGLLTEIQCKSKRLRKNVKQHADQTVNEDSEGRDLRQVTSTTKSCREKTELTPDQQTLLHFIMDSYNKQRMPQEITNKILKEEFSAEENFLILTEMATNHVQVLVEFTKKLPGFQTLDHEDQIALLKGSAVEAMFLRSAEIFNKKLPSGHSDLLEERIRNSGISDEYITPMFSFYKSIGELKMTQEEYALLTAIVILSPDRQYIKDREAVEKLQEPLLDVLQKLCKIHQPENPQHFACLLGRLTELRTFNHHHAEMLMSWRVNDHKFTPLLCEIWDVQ
# Sequence of Vitamin D3 receptor (Homo sapiens) (P11473 whole entry, looked up): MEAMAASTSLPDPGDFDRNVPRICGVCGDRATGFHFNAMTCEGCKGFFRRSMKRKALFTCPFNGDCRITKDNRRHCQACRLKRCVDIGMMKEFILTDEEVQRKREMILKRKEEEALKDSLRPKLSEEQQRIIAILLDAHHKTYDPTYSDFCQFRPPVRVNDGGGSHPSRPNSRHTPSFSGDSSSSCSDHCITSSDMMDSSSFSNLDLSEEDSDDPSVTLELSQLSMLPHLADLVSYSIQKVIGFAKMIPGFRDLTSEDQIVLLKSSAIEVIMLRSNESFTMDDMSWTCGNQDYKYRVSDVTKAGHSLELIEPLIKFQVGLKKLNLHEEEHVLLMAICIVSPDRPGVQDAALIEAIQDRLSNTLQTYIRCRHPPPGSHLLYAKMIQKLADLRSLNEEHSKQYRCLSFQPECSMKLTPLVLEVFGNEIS
# Sequence of Peroxisome proliferator-activated receptor gamma (Homo sapiens) (P37231 whole entry, looked up): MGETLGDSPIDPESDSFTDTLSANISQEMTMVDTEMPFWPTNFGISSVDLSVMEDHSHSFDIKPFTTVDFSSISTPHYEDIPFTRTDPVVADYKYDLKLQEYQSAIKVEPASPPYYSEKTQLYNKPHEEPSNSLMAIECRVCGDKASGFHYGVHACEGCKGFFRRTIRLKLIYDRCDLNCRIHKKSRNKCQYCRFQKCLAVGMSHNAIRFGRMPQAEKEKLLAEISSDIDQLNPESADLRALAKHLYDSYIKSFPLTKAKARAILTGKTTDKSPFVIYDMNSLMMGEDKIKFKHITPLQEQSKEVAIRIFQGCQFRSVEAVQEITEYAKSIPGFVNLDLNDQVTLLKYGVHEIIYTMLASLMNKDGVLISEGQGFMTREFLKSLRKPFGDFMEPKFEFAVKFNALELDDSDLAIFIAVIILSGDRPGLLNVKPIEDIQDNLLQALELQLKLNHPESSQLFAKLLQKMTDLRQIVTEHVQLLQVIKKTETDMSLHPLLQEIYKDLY
# Sequence of Estrogen receptor (Homo sapiens) (P03372 whole entry, looked up): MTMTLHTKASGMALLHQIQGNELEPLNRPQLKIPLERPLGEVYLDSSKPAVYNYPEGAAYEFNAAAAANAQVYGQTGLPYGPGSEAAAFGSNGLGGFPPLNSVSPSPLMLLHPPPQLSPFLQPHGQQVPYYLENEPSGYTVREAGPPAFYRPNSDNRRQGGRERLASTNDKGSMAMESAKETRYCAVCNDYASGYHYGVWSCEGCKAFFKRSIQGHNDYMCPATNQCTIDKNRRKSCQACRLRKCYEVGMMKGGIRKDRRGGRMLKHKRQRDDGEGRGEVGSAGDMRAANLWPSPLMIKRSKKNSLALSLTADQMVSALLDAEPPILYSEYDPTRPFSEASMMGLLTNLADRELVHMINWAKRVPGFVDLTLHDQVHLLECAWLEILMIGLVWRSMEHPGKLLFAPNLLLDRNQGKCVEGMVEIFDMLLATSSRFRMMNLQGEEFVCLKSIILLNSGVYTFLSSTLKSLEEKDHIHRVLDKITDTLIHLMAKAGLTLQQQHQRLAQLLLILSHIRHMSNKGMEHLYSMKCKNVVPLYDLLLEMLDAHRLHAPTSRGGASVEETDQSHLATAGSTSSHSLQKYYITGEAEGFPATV
# Sequence of DNA dC->dU-editing enzyme APOBEC-3G (Homo sapiens) (Q9HC16 whole entry, looked up): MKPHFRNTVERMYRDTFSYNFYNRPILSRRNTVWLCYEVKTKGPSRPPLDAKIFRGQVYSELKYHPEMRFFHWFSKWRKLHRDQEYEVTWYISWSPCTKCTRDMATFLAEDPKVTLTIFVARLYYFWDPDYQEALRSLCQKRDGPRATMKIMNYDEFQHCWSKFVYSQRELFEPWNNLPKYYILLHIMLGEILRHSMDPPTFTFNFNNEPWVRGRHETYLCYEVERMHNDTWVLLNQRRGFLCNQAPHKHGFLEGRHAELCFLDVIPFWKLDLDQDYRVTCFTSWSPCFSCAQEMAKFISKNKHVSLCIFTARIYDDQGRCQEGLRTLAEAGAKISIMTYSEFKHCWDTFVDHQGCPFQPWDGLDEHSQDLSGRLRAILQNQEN
# Sequence of Androgen receptor (Homo sapiens) (P10275 whole entry, looked up): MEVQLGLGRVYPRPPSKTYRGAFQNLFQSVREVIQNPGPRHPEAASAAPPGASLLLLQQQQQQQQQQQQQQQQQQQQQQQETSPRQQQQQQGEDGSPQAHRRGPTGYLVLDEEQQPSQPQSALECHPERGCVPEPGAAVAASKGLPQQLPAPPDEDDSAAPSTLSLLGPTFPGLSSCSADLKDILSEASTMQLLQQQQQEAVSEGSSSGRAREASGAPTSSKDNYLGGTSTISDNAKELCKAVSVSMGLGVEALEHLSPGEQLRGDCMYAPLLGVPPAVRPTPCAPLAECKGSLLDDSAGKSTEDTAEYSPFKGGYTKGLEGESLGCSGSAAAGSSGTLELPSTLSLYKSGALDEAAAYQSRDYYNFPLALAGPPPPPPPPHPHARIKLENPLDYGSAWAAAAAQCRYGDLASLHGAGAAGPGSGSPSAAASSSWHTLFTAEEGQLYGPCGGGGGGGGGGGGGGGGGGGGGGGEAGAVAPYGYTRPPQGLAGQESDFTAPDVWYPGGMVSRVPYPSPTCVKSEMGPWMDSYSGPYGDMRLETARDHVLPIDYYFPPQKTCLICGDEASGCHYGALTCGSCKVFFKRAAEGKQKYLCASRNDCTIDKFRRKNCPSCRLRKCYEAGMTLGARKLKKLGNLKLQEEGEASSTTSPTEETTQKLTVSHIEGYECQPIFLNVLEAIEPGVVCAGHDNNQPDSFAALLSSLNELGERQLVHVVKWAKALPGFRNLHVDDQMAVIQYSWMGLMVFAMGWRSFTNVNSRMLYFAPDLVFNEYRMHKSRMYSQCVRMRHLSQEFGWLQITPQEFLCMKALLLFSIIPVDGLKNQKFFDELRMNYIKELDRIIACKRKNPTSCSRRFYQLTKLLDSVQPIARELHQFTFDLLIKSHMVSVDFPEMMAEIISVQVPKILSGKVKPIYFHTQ
# Sequence of Ubiquitin carboxyl-terminal hydrolase 1 (Homo sapiens) (O94782 whole entry, looked up): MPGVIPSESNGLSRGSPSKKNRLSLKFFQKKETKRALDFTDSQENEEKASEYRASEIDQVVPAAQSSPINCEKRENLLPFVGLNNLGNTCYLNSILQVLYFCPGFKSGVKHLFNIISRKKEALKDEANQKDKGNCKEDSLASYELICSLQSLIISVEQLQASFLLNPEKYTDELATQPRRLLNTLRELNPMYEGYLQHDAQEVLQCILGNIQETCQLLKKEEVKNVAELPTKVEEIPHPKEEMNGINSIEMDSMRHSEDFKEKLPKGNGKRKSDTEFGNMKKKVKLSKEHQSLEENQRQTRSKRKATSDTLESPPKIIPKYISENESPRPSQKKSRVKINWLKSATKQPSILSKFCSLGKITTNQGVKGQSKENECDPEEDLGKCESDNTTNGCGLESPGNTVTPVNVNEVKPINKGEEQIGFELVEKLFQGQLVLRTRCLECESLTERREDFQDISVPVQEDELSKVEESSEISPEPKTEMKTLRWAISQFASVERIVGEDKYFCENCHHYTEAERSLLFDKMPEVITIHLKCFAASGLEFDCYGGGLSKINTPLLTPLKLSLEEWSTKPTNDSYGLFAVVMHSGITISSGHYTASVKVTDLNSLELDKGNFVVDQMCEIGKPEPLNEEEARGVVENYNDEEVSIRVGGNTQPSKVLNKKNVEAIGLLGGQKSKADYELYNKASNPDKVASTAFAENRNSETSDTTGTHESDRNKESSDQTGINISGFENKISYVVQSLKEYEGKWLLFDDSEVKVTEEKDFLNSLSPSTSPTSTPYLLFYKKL
# Sequence of Glucocorticoid receptor (Homo sapiens) (P04150 whole entry, looked up): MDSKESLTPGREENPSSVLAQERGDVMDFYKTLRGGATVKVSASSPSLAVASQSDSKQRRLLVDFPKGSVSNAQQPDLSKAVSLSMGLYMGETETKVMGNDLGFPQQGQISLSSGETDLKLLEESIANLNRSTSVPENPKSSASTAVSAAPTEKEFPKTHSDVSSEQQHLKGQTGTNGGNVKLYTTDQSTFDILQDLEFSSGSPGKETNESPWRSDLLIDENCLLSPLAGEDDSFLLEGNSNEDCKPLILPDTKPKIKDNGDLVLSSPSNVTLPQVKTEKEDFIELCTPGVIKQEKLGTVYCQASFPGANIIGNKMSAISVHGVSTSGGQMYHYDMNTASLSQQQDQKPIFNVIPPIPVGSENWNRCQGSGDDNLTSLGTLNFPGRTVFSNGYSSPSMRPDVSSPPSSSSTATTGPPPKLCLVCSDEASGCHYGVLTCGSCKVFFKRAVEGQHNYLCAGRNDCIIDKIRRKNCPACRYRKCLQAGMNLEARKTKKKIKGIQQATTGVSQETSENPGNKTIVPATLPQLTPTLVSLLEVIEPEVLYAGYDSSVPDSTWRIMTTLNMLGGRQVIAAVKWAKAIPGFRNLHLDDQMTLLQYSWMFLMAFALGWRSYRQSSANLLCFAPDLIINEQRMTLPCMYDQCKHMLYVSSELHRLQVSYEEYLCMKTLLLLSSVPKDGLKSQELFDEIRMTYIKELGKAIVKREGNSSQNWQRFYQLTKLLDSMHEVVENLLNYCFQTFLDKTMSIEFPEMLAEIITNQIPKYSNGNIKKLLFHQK
smiles,measurement,setting,value
Nc1nc2ncc(CNc3ccc(C(=O)N[C@@H](CCC(=O)O)C(=O)O)cc3)nc2c(=O)[nH]1,outcome,[1],inactive
CC(O)(P(=O)(O)O)P(=O)(O)O,Potency,[2],inactive
same,Potency,[3],inactive
C[C@@H]1CN(CCCn2c3ccccc3c3ccccc32)C[C@H](C)N1,Potency,[2],inactive
same,outcome,[1],inactive
CC(C)(C)CC(C)(C)c1ccc(OCCOCC[N+](C)(C)Cc2ccccc2)cc1,outcome,[4],inactive
same,outcome,[5],inactive
Oc1c(Cl)cc(Cl)cc1Sc1cc(Cl)cc(Cl)c1O,Potency,[2],35.5 µM (active) and 20 µM (active)
same,outcome,[4],inactive
Oc1c(I)cc(Cl)c2cccnc12,Potency,[2],inactive
same,Potency,[6],28.2 µM (active)
CN=C(NC#N)NCCSCc1csc(N=C(N)N)n1,Potency,[2],inactive
same,outcome,[1],inactive
NC(=NCCCCCCN=C(N)/N=C(\N)Nc1ccc(Cl)cc1)/N=C(\N)Nc1ccc(Cl)cc1,Potency,[2],56.2 µM (active) and 50.1 µM (active)
same,activation,[7],-3.44% (inactive) and 1.22% (inactive)
same,Potency,[3],inactive
CC(=O)O[C@]1(C(C)=O)CC[C@H]2[C@@H]3C[C@H](C)C4=CC(=O)CC[C@]4(C)[C@H]3CC[C@@]21C,outcome,[4],inactive
O=c1ccc2ccccc2o1,Potency,[2],inactive
same,outcome,[4],inactive
same,Potency,[8],inactive
same,outcome,[5],inactive
same,Potency,[3],inactive
O=C(O)CCCCC(=O)O,Potency,[2],inactive
same,outcome,[4],inactive
same,Potency,[8],inactive
same,activation,[7],6.23% (inactive)
same,Potency,[6],inactive
same,outcome,[5],inactive
same,Potency,[3],inactive
same,Potency,[9],inactive
COc1c(C)c2c(c(O)c1C/C=C(\C)CCC(=O)O)C(=O)OC2,Potency,[2],inactive
same,outcome,[1],inactive
O=C1OC(c2ccc(O)cc2)(c2ccc(O)cc2)c2ccccc21,activation,[10],-5.75% (inactive)
same,Potency,[3],39.8 µM (active)
same,Potency,[9],inactive
CC(C)(Oc1ccc(Cl)cc1)C(=O)O,Potency,[2],inactive
same,outcome,[1],inactive
same,Potency,[6],inactive
same,outcome,[5],inactive
same,Potency,[3],inactive
same,Potency,[9],inactive
Cc1cc(=O)n(-c2ccccc2)n1C,outcome,[4],inactive
same,activation,[10],-8.07% (inactive)
same,outcome,[11],inactive
same,Potency,[8],inactive
same,outcome,[5],inactive
same,Potency,[3],inactive
same,Potency,[9],inactive
C=C(CC)C(=O)c1ccc(OCC(=O)O)c(Cl)c1Cl,Potency,[2],inactive
same,outcome,[4],inactive
same,activation,[7],-8.92% (inactive)
COC1=CC(=O)C[C@@H](C)[C@]12Oc1c(Cl)c(OC)cc(OC)c1C2=O,Potency,[2],inactive
same,outcome,[4],inactive
same,activation,[7],-8.46% (inactive)
"Cc1c2oc3c(C)ccc(C(=O)N[C@@H]4C(=O)N[C@H](C(C)C)C(=O)N5CCC[C@H]5C(=O)N(C)CC(=O)N(C)[C@@H](C(C)C)C(=O)O[C@@H]4C)c3nc-2c(C(=O)N[C@@H]2C(=O)N[C@H](C(C)C)C(=O)N3CCC[C@H]3C(=O)N(C)CC(=O)N(C)[C@@H](C(C)C)C(=O)O[C@@H]2C)c(N)c1=O (I: T[dV]P[Sar][NMeV] / II: T[dV]P[Sar][NMeV]; ester I:1-I:C, II:1-II:C; linker I:N-II:N via Actinocin(9to1))",outcome,[4],inactive
same,Potency,[6],126 nM (active) and 112 nM (active)
CN(C)/N=N/c1nc[nH]c1C(N)=O,Potency,[2],inactive
same,outcome,[4],inactive
same,Potency,[8],inactive
same,activation,[7],-5.55% (inactive)
same,max response,[12],24%
same,Potency,[13],inactive
same,outcome,[5],inactive
same,Potency,[3],inactive
